# HCMV inh: blocks human cytomegalovirus replication; HFF cells, HCMV-luciferase reporter, 72 h; active compounds read low; activity change, negative = inhibition, % at 57.5 µM; 410,000 compounds, 4.5% hits; AID 1259415; in the data active = activity change below about -60%; inconclusive = no clear call, values can overlap the other calls; inactive = above about -39%; note: % is set by controls: 0 for no effect and ±100 for the full control effect
#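 Human foreskin fibroblasts infected with luciferase-reporter HCMV at MOI 1 PFU/cell, compounds at two doses. Luciferase measured 72 h post infection; normalized to buffer-only basal and Salinomycin (10uM) controls.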
# HCV inhibitor: inhibitors of hepatitis C virus infection; Huh7.5.1 HCVcc-Cre infection, luciferase reporter, 44 h; Potency, µM (highest dose often 41.8 µM), for the others: at the top dose activity change, negative = inhibition, actives largely listed as inhibitors; 340,000 compounds, 3.4% hits; active = well fitted inhibition curve with a large enough effect; inconclusive = small, poorly fitted or top-dose-only effect, or another doubt; inactive = no such curve, though single readings can be large or run the other way; note: potency is the fitted concentration of half-maximal effect; % is set by controls: 0 for no effect and ±100 for the full control effect
#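 1,000 cells/well; 4 h culture; + compound; + HCVcc-Cre (~0.5 moi); 44 h; luciferase substrate, RT 15 min; read 15 sec.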
# SARS PLP yeast: blocks SARS-CoV papain-like protease in a yeast assay; AID 485353; 330,000 compounds, 0.19% hits; S. cerevisiae expressing SARS-CoV PLpro, growth rescue; Potency, µM (titrated, usually from 32.9 µM), for the others: top-dose activity, positive = growth rescue, actives largely listed as activators; calls by dose curve; note: potency is the fitted concentration of half-maximal effect; 0% is about no effect; nearly all actives have a fitted effect of over 55% in size
# Lassa entry inh: Lassa virus entry inhibition; Potency, µM (doses to about 37.9 µM), inactives show top-dose activity change, negative = inhibition, usual class: inhibitors; 300,000 compounds, 1.2% hits; AID 540256; Lassa virus pseudotype entry inhibition, cell reporter; calls by dose curve; tested in HEK293 cells; note: potency is the fitted concentration of half-maximal effect; % is set by controls: 0 for no effect and ±100 for the full control effect; nearly all actives have a fitted effect of over 50% in size
# FMDV antiviral: foot and mouth disease virus antiviral activity; Potency, µM (titrated, usually from 57.9 µM), inactives show at the top dose activity change, negative = inhibition, most hits filed as inhibitors; 410,000 compounds, 1.2% hits; FMDV antiviral cell-based qHTS; AID 1159524; calls by dose curve; tested in HEK293T cells; note: read-out not given here; potency is the fitted concentration of half-maximal effect; % is set by controls: 0 for no effect and ±100 for the full control effect; nearly all actives have a fitted effect of over 45% in size
# MARV entry inh: Marburg virus entry inhibition; Marburg virus pseudotyped entry inhibition, cell reporter; Potency, µM (top dose mostly 37.8 µM), for inactives: top-dose activity change, negative = inhibition, usual class: inhibitors; 300,000 compounds, 1.8% hits; AID 540276; calls by dose curve; tested in HEK293 cells; note: potency is the fitted concentration of half-maximal effect; % is set by controls: 0 for no effect and ±100 for the full control effect
# An asterisk follows results filed as active; ? = inconclusive; . = no result given; ! = a repeat was not active; [ ] = remark or other dose. Most compounds without a hit are left out; they make up all but 8% or so of the library.
SMILES,HCMV inh,HCV inhibitor,SARS PLP yeast,Lassa entry inh,FMDV antiviral,MARV entry inh
CCS(=O)(=O)N1CCc2cc(C(=O)Nc3cccc(C)c3C)ccc21,23,.,.,?,12%,0%[46.1 µM]
Cc1cccc(OCC(=O)Nc2cccc(C(=O)OCc3cc(=O)n4c(C)csc4n3)c2)c1,-61*,.,.,-25%[46.1 µM],-18%,.
COc1cc(C(=O)Nc2ccc(S(=O)(=O)N3CCc4ccccc43)cc2)cc(OC)c1OC,10,14µM*,16%,-19%,2%,12µM*
Cc1noc(C)c1S(=O)(=O)N1CCc2nc(COc3ccccc3)c3c(c2C1)CO[C@@H](C)C3,.,.,.,.,.,18%[14.2 µM]
Oc1ccc(NCc2ccc(OCc3ccccc3)cc2)cc1,-63*!,-23%,-4%,?,24%,?
O=c1oc2ccccc2cc1-c1csc(Cc2nc(-c3ccc(Br)cc3)cs2)n1,-99*,?,-8%,-28%,-16%,-20%
CC(C)CCNC(=O)Cn1c2c(c(-c3ccccc3Cl)cc1=O)CCC2,-80*,-24%,-8%,.,-21%,.
O=S(=O)(c1ccc(NC(=S)NN=C(Cc2ccccc2)Cc2ccccc2)cc1)N1CCOCC1,-33,10µM*,1%,?,0%,12%[46.1 µM]
O=c1ccc2ccccc2c2ccccc12,-99*,.,.,.,13µM*,.
CCN(c1ccccc1)c1ncnc2c1cnn2-c1ccc(OC)cc1,4,.,.,?,-3%,.
CC(C)[C@H]1C(C#N)=C(N)Oc2n[nH]c(C(C)(C)C)c21,.,.,.,.,.,-10%
CCN(CC)CCCNC(=S)N(Cc1cccs1)Cc1cc2cc3c(cc2[nH]c1=O)OCCO3,-104*,-7%,0%,6%,-3%,?
CCOC(=O)C1CCN(C(=O)CN2c3ccc(C(C)C)cc3-c3ccccc3S2(=O)=O)CC1,5,.,.,-14%[46.1 µM],73%,5%[46.1 µM]
O=S(c1ccccc1O)S(=O)c1ccccc1O (stereo not drawn),-26,10µM*,.,-24%[46.1 µM],2%,2%[46.1 µM]
CC(/C=C/c1cccc([N+](=O)[O-])c1)=N/NC(=O)c1cccnc1,-62*,13%,-41%,-11%,-7%,-26%
CC1(C)CC(=O)C2=C(C1)O[C@@]1(CCCCN3C(=O)c4ccccc4C3=O)Cc3cc(C#N)ccc3C2O1,.,.,2%[6.58 µM],.,.,.
Cc1cc(C)cc(NC(=O)Cn2c(-c3cncs3)nc3ccccc32)c1,-27,.,.,-9%[46.1 µM],-20%,3%[46.1 µM]
CC1CCN(c2ccc(C(=O)Nc3ccc4c(c3)OCO4)cc2[N+](=O)[O-])CC1,-61*,4.5µM*,-22%,-28%,-29%,?
CC[C@H]1CN2CCc3cc(OC)c(OC)cc3C2C[C@@H]1C[C@H]1NCCc2cc(OC)c(OC)cc21 (stereo partly drawn),-97*,0.32µM*,.,.,-20%,.
O=C(Cn1cc2ccccc2n1)N1CCOc2ccc(C(O)C3CCCCC3)cc2C1 (stereo not drawn),.,.,.,.,-13%,.
CCOC(=O)Nc1nnc(-c2ccccc2OC)s1,?,?,3%,-2%,33%,18%
CCCc1sc(N/N=C/c2ccccn2)nc1-c1ccc(Br)cc1,-98*,3.2µM*,-11%,5.2µM*,-1%,?
CC(C)(C)C1=CC(=Nc2ccccc2N)C=C(C(C)(C)C)C1=O,-7,-22%,2%,-23%,?,?
CN1C(=O)C(n2ccc3ccccc32)c2cccc(F)c21 (stereo not drawn),8,.,.,.,.,.
COC(=O)CC1Oc2ccc(Cl)cc2-n2cc(-c3ccc(C)cc3)nc21 (stereo not drawn),-20,.,.,-15%[46.1 µM],-7%,1%[46.1 µM]
SMILES,HCMV inh,HCV inhibitor,SARS PLP yeast,Lassa entry inh,FMDV antiviral,MARV entry inh
CC(=O)c1cccc(Nc2nc(-c3ccccc3)nc3ccccc23)c1,-31,10µM*,2%,-25%,?,-28%
O=C(CCl)Nc1cccc(Oc2ccccc2)c1,-97*,?,3%,-2%,13µM*,?
Cc1nn(CC(=O)NC2CC2)c(=O)c2cc3cc(F)ccc3n12,11,.,.,.,1%,-17%[46.1 µM]
O=S(=O)(c1ccc(Cl)cc1)N1CCN(Cc2ccncc2)CC1,4,10%,-4%,5%[46.1 µM],-14%,0%[46.1 µM]
CCc1ccc2c(c1)/C(=C/C(=O)c1cccs1)C(=O)N2,-99*,22µM*,-51%,?,20µM*,?
COc1cc(-c2n[nH]c3ccnc(-c4ccccc4)c23)cc(OC)c1OC,-8,.,.,.,.,.
Cc1ccc(O)c(N=Cc2sc3ccccc3c2Cl)c1,-9,-6%,-2%,17%,37%,8%
CCc1ccc(-n2nc3ccc(NC(=O)c4ccc(C#N)cc4F)cc3n2)cc1,11,.,.,-4%[46.1 µM],-3%,13%[46.1 µM]
O=C(NC[C@@H]1CCCO1)c1cccc2c1C(=O)c1ccc(N3CCOCC3)cc1S2(=O)=O,-3,19%,0%,.,-21%,.
CC(=O)c1ccc(NC(=O)CCCc2nc(-c3cccc(C)c3)no2)cc1,-11,.,.,1%[46.1 µM],-17%,-3%[46.1 µM]
Cc1c(Cl)cccc1NC(=O)Cn1c(=O)n(Cc2ccco2)c(=O)c2sc3ccccc3c21,21,.,.,7%[46.1 µM],-3%,23%[46.1 µM]
CC[C@]12c3[nH]c4ccccc4c3CCN1C(=O)C(CC(=O)NCC13CC4CC(CC(C4)C1)C3)C[C@@H]2C(=O)N1CCN(C(=O)C2CC2)CC1 (stereo partly drawn),-16,22µM*,5%,.,?,.
COc1ccc2nc(N3CCOCC3)cc(C)c2c1,146,?,5%,?,.,?
COc1ccccc1N1CCN(Cc2nc(-c3ccc(F)cc3)oc2C)CC1,-12,22µM*,23%,.,?,.

# Screens (PubChem BioAssay)
